ChEMBL document CHEMBL3988442, “University of Dundee, Small-Polar-MMV Screening Library” (2021)
For some assays here: Measured potencies and affinities stand elsewhere.

What was measured:
Set-up in all cases: scale not given: direction of the effect not stated beside the values
[1] = target: Protein translocase subunit SecA (Escherichia coli (strain K12)) (UniProt P10408); experiment: Assay to Identify E. coli SecA ATPase Inhibitors; assay type: functional; conditions: 30 µM
[2] = target: T1, Ubiquitin-activating enzyme e1, putative (Leishmania donovani (strain BPK282A1)) (UniProt E9BSI1); experiment: Leishmania donovani Ubiquitin Activating Enzyme (LdE1); assay type: functional; conditions: 30 µM
T1 sequence (whole entry): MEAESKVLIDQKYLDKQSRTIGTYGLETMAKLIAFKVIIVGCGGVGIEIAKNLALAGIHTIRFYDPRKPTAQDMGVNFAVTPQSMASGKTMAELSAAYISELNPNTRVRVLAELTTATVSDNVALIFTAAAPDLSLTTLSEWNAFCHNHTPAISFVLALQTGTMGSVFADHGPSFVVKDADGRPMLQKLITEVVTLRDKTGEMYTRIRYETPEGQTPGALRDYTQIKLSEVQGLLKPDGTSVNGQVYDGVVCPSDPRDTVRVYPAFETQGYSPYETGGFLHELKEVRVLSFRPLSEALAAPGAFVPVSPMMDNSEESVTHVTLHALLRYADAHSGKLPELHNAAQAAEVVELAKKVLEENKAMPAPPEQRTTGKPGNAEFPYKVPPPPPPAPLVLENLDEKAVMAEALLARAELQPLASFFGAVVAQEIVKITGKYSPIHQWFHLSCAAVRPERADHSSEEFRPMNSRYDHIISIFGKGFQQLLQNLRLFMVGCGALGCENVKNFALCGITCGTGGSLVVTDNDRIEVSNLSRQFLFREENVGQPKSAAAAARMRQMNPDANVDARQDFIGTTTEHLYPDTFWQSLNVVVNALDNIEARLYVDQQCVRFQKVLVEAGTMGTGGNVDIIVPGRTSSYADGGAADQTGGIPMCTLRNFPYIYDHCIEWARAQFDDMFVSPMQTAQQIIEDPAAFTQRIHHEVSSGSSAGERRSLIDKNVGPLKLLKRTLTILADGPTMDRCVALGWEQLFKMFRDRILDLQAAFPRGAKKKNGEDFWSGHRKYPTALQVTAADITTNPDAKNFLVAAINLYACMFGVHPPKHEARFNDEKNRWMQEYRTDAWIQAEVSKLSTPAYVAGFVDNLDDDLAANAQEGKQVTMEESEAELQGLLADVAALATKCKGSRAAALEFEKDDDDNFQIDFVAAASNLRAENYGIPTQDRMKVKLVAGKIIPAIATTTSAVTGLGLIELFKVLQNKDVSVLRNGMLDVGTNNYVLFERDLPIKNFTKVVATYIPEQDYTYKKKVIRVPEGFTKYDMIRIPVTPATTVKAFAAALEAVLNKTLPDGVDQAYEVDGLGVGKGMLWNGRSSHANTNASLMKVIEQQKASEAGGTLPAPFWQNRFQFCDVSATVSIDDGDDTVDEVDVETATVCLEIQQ

[3] = target: AMP-activated protein kinase, AMPK (Homo sapiens) (UniProt P54646+O43741+P54619+Q9UGJ0+Q9Y478+Q13131+Q9UGI9); experiment: AMP-dependent Kinase enzyme assay. An in vitro enzyme assay that detects ADP turnover that is directly proportional to AMPK activity. This uses naive AMPK that is activated during the assay with MK-8722; assay type: functional; conditions: 30 µM
[4] = target: Sialic acid-binding Ig-like lectin 9 (Homo sapiens) (UniProt Q9Y336); experiment: Hs-Siglec9 ALPHAscreen SOP 20170721; conditions: 10 µM
[5] = system: Trypanosoma cruzi; experiment: Trypanosoma cruzi phosphomannomutase and mannose-1-phosphate guanylyltransferase assay; assay type: functional; conditions: 10 µM
[6] = target: T2, Arginase-2, mitochondrial (Homo sapiens) (UniProt P78540); experiment: in vitro enzyme assay to detect the production of urea directly proportional to the activity of Arginase II; assay type: functional; conditions: 33.3 µM; further: in the data most compounds retested in dose-response had high values
T2 sequence (whole entry): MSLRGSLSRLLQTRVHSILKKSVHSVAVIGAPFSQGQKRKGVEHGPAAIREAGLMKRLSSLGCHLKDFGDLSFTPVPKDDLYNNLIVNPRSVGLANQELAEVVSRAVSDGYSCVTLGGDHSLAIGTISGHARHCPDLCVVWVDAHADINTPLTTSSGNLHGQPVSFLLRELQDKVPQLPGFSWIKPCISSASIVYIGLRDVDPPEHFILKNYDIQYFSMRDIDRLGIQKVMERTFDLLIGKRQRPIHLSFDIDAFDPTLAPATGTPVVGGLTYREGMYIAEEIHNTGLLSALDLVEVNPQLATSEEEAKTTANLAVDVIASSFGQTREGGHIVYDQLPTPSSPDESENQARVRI

[7] = target: T3, Proteasome subunit beta (Trypanosoma cruzi) (UniProt O96673); experiment: Trypanosoma cruzi proteasome chymotrypsin-like activity (TcProtChymo) assay.; further: in the data most compounds retested in dose-response had high values; assay type: functional; conditions: 9.37 µM
T3 sequence (whole entry): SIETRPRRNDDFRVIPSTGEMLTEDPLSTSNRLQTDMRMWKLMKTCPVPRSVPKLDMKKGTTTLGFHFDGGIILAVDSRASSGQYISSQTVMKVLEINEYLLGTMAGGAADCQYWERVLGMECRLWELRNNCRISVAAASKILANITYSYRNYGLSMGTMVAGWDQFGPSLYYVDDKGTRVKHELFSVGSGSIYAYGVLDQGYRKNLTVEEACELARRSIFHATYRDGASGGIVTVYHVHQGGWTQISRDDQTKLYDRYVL

[8] = species: Homo sapiens; experiment: To identify inhibition of the IFN signalling (Jak-Stat) pathway via expression of an eGFP reporter gene under the control of an IFN-stimulated response element (ISRE) containing MxA promoter.; assay type: functional; conditions: 30 µM
[9] = target: T4, Tyrosyl-tRNA synthetase, putative (Trypanosoma cruzi (strain CL Brener)) (UniProt Q4DSP6); experiment: Trypanosoma cruzi tyrosyl tRNA synthetase (TcYRS) _High Tyrosine SOP; assay type: functional; conditions: 30 µM; further: in the data most compounds retested in dose-response had high values
T4 sequence (whole entry): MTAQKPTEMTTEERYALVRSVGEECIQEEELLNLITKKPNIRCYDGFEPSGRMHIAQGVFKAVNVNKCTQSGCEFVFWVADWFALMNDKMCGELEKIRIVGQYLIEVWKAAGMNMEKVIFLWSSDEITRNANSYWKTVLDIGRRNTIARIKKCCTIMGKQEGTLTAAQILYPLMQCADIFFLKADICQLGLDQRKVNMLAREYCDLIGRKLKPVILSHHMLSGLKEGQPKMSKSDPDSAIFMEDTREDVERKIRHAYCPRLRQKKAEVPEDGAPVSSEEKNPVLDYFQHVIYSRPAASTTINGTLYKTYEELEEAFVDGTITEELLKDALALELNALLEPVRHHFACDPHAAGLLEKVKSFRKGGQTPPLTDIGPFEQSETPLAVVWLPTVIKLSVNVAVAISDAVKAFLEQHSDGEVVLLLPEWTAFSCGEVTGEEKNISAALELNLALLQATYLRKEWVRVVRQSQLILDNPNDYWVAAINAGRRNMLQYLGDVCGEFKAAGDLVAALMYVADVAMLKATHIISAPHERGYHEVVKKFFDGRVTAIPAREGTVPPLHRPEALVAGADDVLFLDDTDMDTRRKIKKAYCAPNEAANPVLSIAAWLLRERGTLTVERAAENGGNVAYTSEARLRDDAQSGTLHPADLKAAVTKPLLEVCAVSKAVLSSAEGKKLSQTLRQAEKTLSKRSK

[10] = target: T4, Tyrosyl-tRNA synthetase, putative (Trypanosoma cruzi (strain CL Brener)); experiment: Trypanosoma cruzi tyrosyl tRNA synthetase (TcYRS) SOP; assay type: functional; conditions: 30 µM
[11] = target: Chromo domain-containing protein 1 (Saccharomyces cerevisiae (strain ATCC 204508 / S288c) (Baker's yeast)) (UniProt P32657); experiment: ScCHD-1 Enzyme Inhibition Assay; assay type: functional; conditions: 30 µM; further: in the data most compounds retested in dose-response had high values
Chromo domain-containing protein 1 (Saccharomyces cerevisiae (strain ATCC 204508 / S288c) (Baker's yeast)), sequence (P32657 whole entry, the tested form may be a part): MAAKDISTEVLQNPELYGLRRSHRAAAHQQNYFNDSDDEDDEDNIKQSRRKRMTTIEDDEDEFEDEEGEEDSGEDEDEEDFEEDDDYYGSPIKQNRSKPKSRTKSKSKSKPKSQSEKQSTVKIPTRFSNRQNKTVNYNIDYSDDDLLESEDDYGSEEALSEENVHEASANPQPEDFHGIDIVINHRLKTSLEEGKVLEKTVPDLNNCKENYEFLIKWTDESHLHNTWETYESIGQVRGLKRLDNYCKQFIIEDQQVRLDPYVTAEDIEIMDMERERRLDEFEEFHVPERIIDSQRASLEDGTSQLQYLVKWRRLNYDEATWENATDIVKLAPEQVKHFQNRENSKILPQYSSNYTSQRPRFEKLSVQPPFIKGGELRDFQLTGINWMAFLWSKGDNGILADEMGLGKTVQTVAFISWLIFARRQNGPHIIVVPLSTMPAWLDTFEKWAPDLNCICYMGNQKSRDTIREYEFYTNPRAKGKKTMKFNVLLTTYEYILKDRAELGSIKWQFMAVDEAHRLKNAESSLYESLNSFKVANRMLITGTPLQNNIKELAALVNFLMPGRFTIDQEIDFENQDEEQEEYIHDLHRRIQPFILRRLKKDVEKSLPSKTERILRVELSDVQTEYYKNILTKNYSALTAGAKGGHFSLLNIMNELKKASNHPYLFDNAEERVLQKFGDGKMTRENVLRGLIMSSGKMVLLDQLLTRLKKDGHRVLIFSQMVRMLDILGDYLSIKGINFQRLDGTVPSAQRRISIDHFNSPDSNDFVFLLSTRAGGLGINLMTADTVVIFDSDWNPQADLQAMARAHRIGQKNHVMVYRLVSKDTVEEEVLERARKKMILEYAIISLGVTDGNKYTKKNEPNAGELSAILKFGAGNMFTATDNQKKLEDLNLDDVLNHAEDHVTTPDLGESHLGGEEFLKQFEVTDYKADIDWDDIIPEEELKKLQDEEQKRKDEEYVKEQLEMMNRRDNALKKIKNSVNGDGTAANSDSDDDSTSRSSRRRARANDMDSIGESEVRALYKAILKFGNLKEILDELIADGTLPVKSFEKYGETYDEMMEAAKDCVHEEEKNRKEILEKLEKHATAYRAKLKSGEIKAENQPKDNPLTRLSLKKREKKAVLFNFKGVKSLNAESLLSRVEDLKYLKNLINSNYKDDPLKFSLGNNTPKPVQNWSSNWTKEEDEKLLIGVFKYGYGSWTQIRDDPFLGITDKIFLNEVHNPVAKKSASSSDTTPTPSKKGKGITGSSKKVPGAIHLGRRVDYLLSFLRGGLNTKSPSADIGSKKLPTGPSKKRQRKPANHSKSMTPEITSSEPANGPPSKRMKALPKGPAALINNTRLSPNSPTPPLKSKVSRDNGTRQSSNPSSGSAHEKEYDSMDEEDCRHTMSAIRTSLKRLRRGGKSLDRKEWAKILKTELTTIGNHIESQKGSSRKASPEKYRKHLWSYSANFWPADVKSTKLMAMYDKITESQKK

Protein translocase subunit SecA (Escherichia coli (strain K12)), sequence (P10408 whole entry): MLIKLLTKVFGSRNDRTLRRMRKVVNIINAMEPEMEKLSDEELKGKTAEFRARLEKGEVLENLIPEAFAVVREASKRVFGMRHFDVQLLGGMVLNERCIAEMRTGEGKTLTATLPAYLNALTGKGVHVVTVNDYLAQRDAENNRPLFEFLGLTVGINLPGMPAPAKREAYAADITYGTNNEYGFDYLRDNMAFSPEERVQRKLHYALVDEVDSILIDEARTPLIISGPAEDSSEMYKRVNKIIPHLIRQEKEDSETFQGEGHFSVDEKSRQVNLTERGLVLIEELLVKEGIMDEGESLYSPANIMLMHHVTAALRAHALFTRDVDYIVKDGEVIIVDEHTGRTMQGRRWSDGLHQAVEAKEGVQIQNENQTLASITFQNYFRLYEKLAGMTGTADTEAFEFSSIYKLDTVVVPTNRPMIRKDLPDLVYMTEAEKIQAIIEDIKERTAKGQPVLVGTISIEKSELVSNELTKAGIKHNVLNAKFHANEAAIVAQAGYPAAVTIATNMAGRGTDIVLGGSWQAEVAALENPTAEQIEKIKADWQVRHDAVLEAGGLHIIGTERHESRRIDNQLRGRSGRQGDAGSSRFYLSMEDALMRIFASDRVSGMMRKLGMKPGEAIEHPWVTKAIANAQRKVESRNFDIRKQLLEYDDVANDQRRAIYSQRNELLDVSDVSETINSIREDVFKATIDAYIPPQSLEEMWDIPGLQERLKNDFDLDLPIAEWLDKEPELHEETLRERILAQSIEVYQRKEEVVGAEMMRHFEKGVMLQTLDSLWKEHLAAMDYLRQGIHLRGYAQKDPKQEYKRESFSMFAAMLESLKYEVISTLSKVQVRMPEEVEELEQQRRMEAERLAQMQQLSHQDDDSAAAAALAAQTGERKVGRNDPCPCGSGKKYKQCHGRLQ
Sialic acid-binding Ig-like lectin 9 (Homo sapiens), sequence (Q9Y336 whole entry): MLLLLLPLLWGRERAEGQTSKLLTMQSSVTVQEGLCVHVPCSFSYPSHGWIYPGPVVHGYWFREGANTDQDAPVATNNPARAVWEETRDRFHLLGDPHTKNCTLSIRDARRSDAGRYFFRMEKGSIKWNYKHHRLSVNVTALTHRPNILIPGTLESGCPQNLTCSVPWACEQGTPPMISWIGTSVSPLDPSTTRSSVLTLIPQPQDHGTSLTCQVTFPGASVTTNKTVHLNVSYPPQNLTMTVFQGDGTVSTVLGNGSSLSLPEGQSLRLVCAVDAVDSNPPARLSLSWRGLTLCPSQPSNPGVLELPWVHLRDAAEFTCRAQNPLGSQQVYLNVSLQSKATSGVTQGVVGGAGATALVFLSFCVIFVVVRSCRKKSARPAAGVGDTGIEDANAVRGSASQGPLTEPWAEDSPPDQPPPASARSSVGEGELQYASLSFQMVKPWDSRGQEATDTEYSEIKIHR

| SMILES | Percent Effect [1] [%] | Percent Effect [2] [%] | Percent Effect [3] [%] | Percent Effect [4] [%] | Percent Effect [5] [%] | Percent Effect [6] [%] | Percent Effect [7] [%] | Percent Effect [8] [%] | Percent Effect [9] [%] | Percent Effect [10] [%] | Percent Effect [11] [%] |
| --- | --- | --- | --- | --- | --- | --- | --- | --- | --- | --- | --- |
| CN(CCc1ccccc1)C1CCCN(Cc2nccn2C)C1 (configuration not stated) | -4.99 | -39 | -1.69 | 5.27 | 8.36 | 0 | 9.48 | -25.8 | 6.45 | 6.17 | -8.68 |
| c1ccc(-c2nc(CNC3CCc4ncnn4C3)co2)cc1 (configuration not stated) | -6.67 | 20.8 | -3.92 | 12.6 | 7.68 | -3.92 | 3.21 | 9.63 | 8.74 | 19.5 | -7.68 |
| COCCN1C[C@@H]2CCCO[C@@H]2[C@H](N(C)Cc2ccco2)C1 | -2.66 | 10.7 | 1.93 | -6.59 | 2.56 | 50.6 | 11 | 16.7 | 7.45 | 16.7 | -2.07 |
| CCN1CCN(C2CCN(Cc3nnc(C(C)(C)C)o3)CC2)C1=O | -4.08 | 13 | 7.53 | -0.00786 | 0.686 | 1.05 | 10.3 | 4.76 | 7.62 | 14.1 | -21.7 |
| Cc1oc(C)c(C(=O)NCc2cccc(NC(=O)CN(C)C)c2)c1C | -4.78 | -3.8 | -0.508 | -0.734 | 1.95 | -1.94 | 0.172 | -3.06 | 1.04 | 7.59 | 7.97 |
| CN1CCN(Cc2cccnc2)C2(CCN(c3ncc(F)cn3)C2)C1=O (configuration not stated) | -4.27 | 5.2 | 2.79 | 8.1 | -0.885 | -13.8 | 2.33 | -4.32 | 4.3 | 8.64 | -0.489 |
| CS(=O)(=O)NCCCNC(=O)c1cccnc1O | -3.07 | 0 | -3.83 | -4.12 | 1.76 | 1.25 | 16.6 | 6.15 | 7.92 | 8.54 | -4.62 |
| Cn1cccc1CNC(=O)CCCc1nnc2ccccn12 | -4.97 | 6.67 | -2.6 | 1.09 | 3.14 | -8.28 | 12.4 | -1.85 | 3.17 | 2.56 | -6.43 |
| O=C(c1cc[nH]n1)N1CCC(Nc2cccnn2)CC1 | -5.6 | 7.79 | 1.01 | -11.8 | 8.52 | -2.74 | 9.62 | 5.31 | 6.67 | 11.8 | -18.4 |
| CCS(=O)(=O)N1CCC[C@]2(C(=O)N(C)C)CN(c3ccccn3)C[C@@H]2C1 | -6.08 | 5.33 | 2.98 | 0.0913 | 4.05 | -50 | 10.1 | -17 | 3.12 | 12.5 | -5.8 |
| c1ccc(-c2nc(CN3CCCC(Cn4cncn4)C3)no2)cc1 (configuration not stated) | -5.26 | -3.8 | 7.69 | -3.34 | -3.59 | 5.38 | 4.8 | 0.0835 | 2.08 | 7.59 | -9.44 |
| Cn1cc(Br)c(=O)c(NS(=O)(=O)c2ccc(F)cc2)c1 | -0.436 | 2.7 | -1.93 | 10.6 | 5.41 | -0.476 | 10.5 | 2.64 | 2.65 | 12.2 | -2.91 |
| COc1ccc(S(=O)(=O)N2CCCC3(CCCN3S(C)(=O)=O)C2)cc1 (configuration not stated) | -2.95 | 10.8 | -2.61 | -2.37 | -8.31 | -2.73 | 12.3 | 7.81 | 0 | 8.64 | -3.67 |
| CN(C)C(=O)COC1COC2(CCN(S(C)(=O)=O)CC2)C1 (configuration not stated) | 0.201 | 13.5 | 1.81 | -7.02 | -1.47 | 9.87 | 18.1 | -9.56 | 4.32 | 12.8 | -1.01 |
| Cc1ccc2ncnc(N3CCOCC3c3c(C)nn(C)c3C)c2c1 (configuration not stated) | -3.4 | 5.33 | -4.79 | 3.91 | -0.487 | -0.521 | 16 | 21.1 | 6.01 | 8.64 | -5.67 |
| CCOc1ccc(Cl)cc1C1CCCN1 (configuration not stated) | -3.13 | 10.5 | 4 | 1.21 | 3.21 | -11.8 | 13.5 | 2.15 | 0 | 7.79 | -2.96 |
| Cc1cc(C)n(CC2CN(Cc3nc(-c4ccoc4)no3)CCO2)n1 (configuration not stated) | -0.455 | 16.2 | -10.1 | 0.775 | 6.51 | -2.81 | 5.22 | 7.72 | 3.45 | 18.5 | -11.6 |
| CC(C)Cc1cc(C(=O)N2CCCC(n3cncn3)C2)[nH]n1 (configuration not stated) | -1.38 | 11.4 | 6.88 | -0.206 | 1.33 | 10.1 | 2.4 | 0.485 | 5.21 | 12.7 | -22.3 |
| O=C(c1cnco1)N1C[C@@H]2CC[C@H](Oc3cccc(F)c3)[C@@H]2C1 | -9.68 | 12.2 | 2.91 | 6.76 | 0.988 | -4.41 | 10.9 | 9.56 | 3.23 | 11.7 | -8.63 |
| Cc1cc(CN(C)C2CCCN(c3cccnn3)C2)on1 (configuration not stated) | -4.98 | -2.67 | -10.6 | -0.639 | 4.19 | 1.56 | 16.2 | -1.53 | 11.5 | 13.6 | -1.67 |
| CCc1nc(CN(C)CC2CCN(CC(C)O)CC2)no1 (configuration not stated) | -2.22 | 0 | -8.55 | 0.164 | 9.46 | -2.86 | 1.03 | -23.1 | 2.65 | 7.32 | -1.75 |
| O=C(NCCCn1cccn1)C1(c2ccc(Br)cc2)CC1 | 0.127 | 8.22 | 12.9 | -1.49 | -3.13 | 2.73 | 10.1 | 8.94 | 4.3 | 10 | -4.29 |
